Results filed as inconclusive are left out. Calls of active or inactive are those of the source. The call rests on the fitted dose curve.
On the % scale 0 is the no-effect control and ±100 the full control effect.

A short description of the assay: qHTS assay to identify small molecule agonists of the endoplasmic reticulum stress response signaling pathway - cell viability counter screen (AID 1159517).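 Further: HeLa cells carrying an ER stress response element beta-lactamase reporter; nearly all actives have a fitted effect of over 50% in size.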 The following applies: ESRE-bla HeLa viability, CellTiter-Glo luminescence, 5 h; series mostly up to 61 µM; activity change, negative = cytotoxicity: at the top concentration. A digest of the protocol: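 CellTiter-Glo was added to wells already read for beta-lactamase FRET, and luminescence was recorded 30 min later. Cells: ESRE-bla HeLa, 1,500 per well, compound exposure 5 hr at 37 C.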
Turning to `Cc1ncc(CSSCc2cnc(C)c(O)c2CO)c(CO)c1O`, the “activity change, negative = cytotoxicity” value is -5.99% (inactive).

With `CCCCCCC(CCCCCCCCCCC(=O)OCC(COC(C)=O)OC(C)=O)OC(C)=O` (stereo not drawn), the “activity change, negative = cytotoxicity” value is 18.9% (inactive).

Regarding `NC(=O)Nc1nc2ccccc2[nH]1`, the “activity change, negative = cytotoxicity” value is -5.95% (inactive).

As to `Cc1nc(-c2ccc(OCC(C)C)c(C#N)c2)sc1C(=O)O`, the “activity change, negative = cytotoxicity” value is 4.54% (inactive).

Turning to `CC(C)[C@H](N)C(=O)OCCOCn1cnc2c(=O)[nH]c(N)nc21`, the “activity change, negative = cytotoxicity” value was 15.7% (inactive).

For `O=C(O)C(O)[C@H](O)[C@@H](O)[C@H](O)[C@H](O)CO` (stereo partly drawn), the “activity change, negative = cytotoxicity” value was -16.8% [at 78.8 µM] (inactive).

Turning to `CC(O)CN(CCCN(C)C)CCCN(C)C` (stereo not drawn), the “activity change, negative = cytotoxicity” value was 1.03% (inactive).

On to `Cc1cc(C)c(NC(=O)CN(CC(=O)O)CC(=O)O)c(C)c1Br`, for which the “activity change, negative = cytotoxicity” value is 1.04% (inactive).

With `CCCC=O`, the “activity change, negative = cytotoxicity” value is -18.3% (inactive).

Turning to `CC(C)(O)C(=O)c1ccc(OCCO)cc1`, the “activity change, negative = cytotoxicity” value was 10.4% (inactive).

In the case of `CC(C)(O)c1ccccc1`, the “activity change, negative = cytotoxicity” value was 21% (inactive).

Regarding `CCc1cc(S(=O)(=O)O)c2cc(C(C)C)cccc1-2`, the “activity change, negative = cytotoxicity” value was -0.105% (inactive).

With `Cc1onc(-c2ccccc2)c1-c1ccc(S(N)(=O)=O)cc1`, the “activity change, negative = cytotoxicity” value was 12.9% (inactive).

In the case of `N#CCc1ccccc1[N+](=O)[O-]`, the “activity change, negative = cytotoxicity” value was -5.78% (inactive).

Turning to `O=C1C(CCS(=O)c2ccccc2)C(=O)N(c2ccccc2)N1c1ccccc1` (stereo not drawn), the “activity change, negative = cytotoxicity” value is -0.323% (inactive).

As to `CCOC(=O)Cn1c(=O)sc2cccc(Cl)c21`, the “activity change, negative = cytotoxicity” value was 8.99% (inactive).

As for `O=C(O)c1cccc(C(=O)O)n1`, the “activity change, negative = cytotoxicity” value was 0.0576% (inactive).

On to `CCCCCC[C@@H](CCC)C(=O)O`, for which the “activity change, negative = cytotoxicity” value is -5.69% (inactive).

Regarding `Cc1cc(C)cc(OCC2CNC(=O)O2)c1` (stereo not drawn), the “activity change, negative = cytotoxicity” value was -0.0794% (inactive).

With `NC(=O)c1ncn([C@@H]2O[C@H](CO)[C@@H](O)[C@H]2O)c1O`, the “activity change, negative = cytotoxicity” value was -23% (inactive).

On to `NCCN1CCNC1=O`, for which the “activity change, negative = cytotoxicity” value was 12% (inactive).

For the molecule `O=C(O)/C=C/c1ccc(Cn2ccnc2)cc1`, the “activity change, negative = cytotoxicity” value was -9.58% (inactive).

Regarding `CSc1ccc(C=O)cc1`, the “activity change, negative = cytotoxicity” value is -3.08% (inactive).

Turning to `CCC(C)(C)C1CCC(OC)CC1` (stereo not drawn), the “activity change, negative = cytotoxicity” value was 0.235% (inactive).

On to `C=CCSCC1Nc2cc(Cl)c(S(N)(=O)=O)cc2S(=O)(=O)N1` (stereo not drawn), for which the “activity change, negative = cytotoxicity” value was -5.34% (inactive).

As for `C[C@H]1O[C@@H](n2cc(F)c(=O)[nH]c2=O)[C@H](O)[C@@H]1O`, the “activity change, negative = cytotoxicity” value is 1.85% (inactive).

For `Cc1c(F)cc2c(=O)c(C(=O)O)cn3c2c1CCC3C` (stereo not drawn), the “activity change, negative = cytotoxicity” value is 13.5% (inactive).

On to `CCCOCC(C)OCC(C)O` (stereo not drawn), for which the “activity change, negative = cytotoxicity” value is 4.05% [at 78.8 µM] (inactive).

Consider `C#CC(O)CCCCC` (stereo not drawn), for which the “activity change, negative = cytotoxicity” value was -0.494% [at 78.8 µM] (inactive).

As for `CC(C)N1C(=O)c2ccccc2C1=O`, the “activity change, negative = cytotoxicity” value is 7.33% (inactive).

`O=S(=O)(O)c1ccccc1O`: the “activity change, negative = cytotoxicity” value is 2.25% (inactive).

Regarding `NS(=O)(=O)c1cc2c(cc1Cl)NC(CSCc1ccccc1)=NS2(=O)=O`, the “activity change, negative = cytotoxicity” value is -1.55% (inactive).

In the case of `CC(=O)c1ccc(C)cc1`, the “activity change, negative = cytotoxicity” value was -0.893% (inactive).

As to `CC(CCO)CCCC(C)(C)O` (stereo not drawn), the “activity change, negative = cytotoxicity” value was -2.65% (inactive).

For `CC1(C)OC(=O)Nc2ccc(Br)cc21`, the “activity change, negative = cytotoxicity” value is 8.1% (inactive).

`CCCCCCCCN(C)CCCCCCCC`: the “activity change, negative = cytotoxicity” value was 0.421% [at 78.8 µM] (inactive).

With `CC(C)COC(=O)c1ccccc1O`, the “activity change, negative = cytotoxicity” value was -9.83% (inactive).

`CCCCC=O`: the “activity change, negative = cytotoxicity” value is 16.1% (inactive).

The values are drawn from PubChem BioAssay (Tox21).
